Experimental findings from publication PMC7819943, “Rice protein-binding microarrays: a tool to detect cis-acting elements near promoter regions in rice” are described below.

In all, about 68,000 sequences were measured (“fluorescence intensity (a.u.)”: median about 9,100, highest 2% from about 16,000 on). Many of the other results were omitted from the sample, so the highest values are more common in it than they were.

The target of this assay is OsWRKY34 (Oryza sativa, UniProt Q0JBA9 1-250). Kind of assay: protein-binding microarray (RPBM); PBS, 2% BSA, 51.3 ng/ul salmon testes DNA, 50 uM zinc acetate, 200 nM TF, 25 C, 1 h; high values mean tight binding. As to conditions: protein: recombinant; tags: N-terminal polyhistidine and DsRed monomer fusion (pET32a); label: CyDye5-dUTP incorporated in the synthesized complementary strand; 3' TTTTT single-stranded linker to array surface; dsDNA, one strand shown. In outline: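 A custom Agilent array was converted to double-stranded form by primer extension with Cy5-dUTP and blocked with 2% BSA. Protein at 200 nM in PBS with 2% BSA, salmon testes DNA and 50 µM zinc acetate was applied for 1 h at 25 °C, followed by washing. The proteins were polyhistidine–DsRed N-terminal fusions of transcription factors, expressed in E. coli BL21-CodonPlus and Ni–NTA-purified. The binding signal is per-feature fluorescence intensity (arbitrary units) from an Axon 4000B scanner.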
Chain of OsWRKY34 (Q0JBA9 entry or part of it): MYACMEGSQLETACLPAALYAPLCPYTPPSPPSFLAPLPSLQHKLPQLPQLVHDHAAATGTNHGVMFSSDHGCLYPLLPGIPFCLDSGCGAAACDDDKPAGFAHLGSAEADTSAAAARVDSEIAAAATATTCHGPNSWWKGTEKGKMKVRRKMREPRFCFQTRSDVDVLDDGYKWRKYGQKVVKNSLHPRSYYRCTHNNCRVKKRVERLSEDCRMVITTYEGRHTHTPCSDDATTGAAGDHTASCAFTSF
Consider “GACGCGGCGCAGTGCAACCAACAAACCGGGGCGGGCGGGGCGGAGTCACCTAGTGCAG”, for which the binding signal was 11800 fluorescence intensity (a.u.). On to “ACGCAGGGGAGGGAGGGAGCGGTGGTGGTGGCGGCGGCGCCGGAGTCACCTAGTGCAG”, for which the binding signal was 14000 fluorescence intensity (a.u.).

“ACTCCCTCCGTATTTTAATATATGACGCCGTTGACTTATTCGGAGTCACCTAGTGCAG”: the binding signal is 13800 fluorescence intensity (a.u.). In the case of “TCCGGAGTCTGCACCCATCTTCCCCACGTGCGCGCCCATCCGGAGTCACCTAGTGCAG”, the binding signal is 8980 fluorescence intensity (a.u.). Regarding “TTGCTTTTGTGTTCGGTTTTTCTATTTTTTCTATTTTCTTCGGAGTCACCTAGTGCAG”, the binding signal is 13700 fluorescence intensity (a.u.). The figure for “TCTCTGGTGGCTCCCTGGCGCTCCTCTTCACTCCATCCTCCGGAGTCACCTAGTGCAG” is 9090 fluorescence intensity (a.u.). For “GGTGGTGGTGGTGGTGGTGGTGGTGTAGGAGGAGGAGGAGCGGAGTCACCTAGTGCAG”, the binding signal was 27600 fluorescence intensity (a.u.).

In the case of “AATGTGGTGGTGGTGGTGGTGAACGGAGGAGGGAGGGAGCCGGAGTCACCTAGTGCAG”, the binding signal is 13000 fluorescence intensity (a.u.). Take “CCATCCCGCCGCCACCGCCGCCGCCGCCGCCTCATCCTCCCGGAGTCACCTAGTGCAG”: the binding signal is 9300 fluorescence intensity (a.u.).

For the sequence “GCCAAGCCTTTTTCTTCTACTCTTTTTGGCATGGAACTCACGGAGTCACCTAGTGCAG”, the binding signal was 8350 fluorescence intensity (a.u.). Regarding “TGACATTTAAATTCTGTTTCTCTCTTTGTGTTTTAGTTCCCGGAGTCACCTAGTGCAG”, the binding signal was 9720 fluorescence intensity (a.u.). Next, “CGGGGCCCAACGAGGTGGCGCCGTGGCTGGTGGGGCGGGTCGGAGTCACCTAGTGCAG”: 9270 fluorescence intensity (a.u.); “AAAGTTGGGGTCAGGTGGTTTTGGTTCTGTGTTCAAGGGACGGAGTCACCTAGTGCAG”: 11500 fluorescence intensity (a.u.).

For “CGGCCCAAGCTTCATTGACAAATTGTCTTGAATTTGTACACGGAGTCACCTAGTGCAG”, the binding signal was 8510 fluorescence intensity (a.u.). Next, “CCTTCTATTTTTCCGTCACATCAAATGTTTGGACACATGTCGGAGTCACCTAGTGCAG”: 9670 fluorescence intensity (a.u.). Regarding “TGTGCCTGCCGACTCGCCCACGCAACTCCGACTCTTTCCTCGGAGTCACCTAGTGCAG”, the binding signal was 13500 fluorescence intensity (a.u.). Take “TTGACTTTTTTAAACATGTTTAACTGTTCGTCTTATTAAACGGAGTCACCTAGTGCAG”: the binding signal was 8820 fluorescence intensity (a.u.). “ATGGAATCGATCACCTGCAATGCAACACCGTGCCATAATCCGGAGTCACCTAGTGCAG”: the binding signal is 8520 fluorescence intensity (a.u.). For “ATCTATCACCATCTCTCCTTGATCTTGTGCACCTTACAAACGGAGTCACCTAGTGCAG”, the binding signal was 16800 fluorescence intensity (a.u.).

“TGTTGTGTGTTAGTTGTGGTGGTAGCATTTTTTCCTGGTACGGAGTCACCTAGTGCAG”: the binding signal is 13000 fluorescence intensity (a.u.).

Turning to “AGGGGTGGATGCGCGTGGGCTGGTGGTGGTGGTGGGGATGCGGAGTCACCTAGTGCAG”, the binding signal was 19100 fluorescence intensity (a.u.). Next, “ACAGAACGAACCACCTATACGTACGTTTTCTCTCTTTTGACGGAGTCACCTAGTGCAG”: 8040 fluorescence intensity (a.u.). Regarding “TTCAAAATGTTTGACACCGTTGACTTTTTAACACATGATCCGGAGTCACCTAGTGCAG”, the binding signal is 32400 fluorescence intensity (a.u.).

“TATAGATAGATACTACCAGGGTTTCCAAACTGTTTTTTTGCGGAGTCACCTAGTGCAG”: the binding signal was 23300 fluorescence intensity (a.u.). Next, “TCGTAGGGTGCGGGGTGGCTGCCTGTCTCCTTCGCCTCGCCGGAGTCACCTAGTGCAG”: 9680 fluorescence intensity (a.u.). With “GAAGAGGAGAGAGGAAGAGAGGTGGAAAGGGGAGGGGAAGCGGAGTCACCTAGTGCAG”, the binding signal is 9460 fluorescence intensity (a.u.). With “TGGTGGTTTTCGTCGTCGTCGTCGTCGTCGGCTTCATATACGGAGTCACCTAGTGCAG”, the binding signal is 10100 fluorescence intensity (a.u.). With “GATTGGGCGATTTCATCTTCTTCTTGGCCTTGAGGCGGTACGGAGTCACCTAGTGCAG”, the binding signal was 10000 fluorescence intensity (a.u.). For the sequence “AGTCTTGAAGACTGAGGCAAAGTCTGTTATCTTAATCGATCGGAGTCACCTAGTGCAG”, the binding signal is 9140 fluorescence intensity (a.u.). The figure for “CTATAAATACACGACGTCTCTCCGCTGGCTTACACACAACCGGAGTCACCTAGTGCAG” is 10100 fluorescence intensity (a.u.). The figure for “GCGGTGGAGGCGGTGGCGGTGGTGGCGGTGGTGGAGGATGCGGAGTCACCTAGTGCAG” is 21200 fluorescence intensity (a.u.); for “GGAGGAGAGCTTGGTGGTGCGCTGATCGGCGGATGCGGGGCGGAGTCACCTAGTGCAG” it is 8490 fluorescence intensity (a.u.).

Regarding “CAGATGGTCTGGTGGTCGGCGGAGGTCCCGGCGCGCGCGTCGGAGTCACCTAGTGCAG”, the binding signal was 8360 fluorescence intensity (a.u.). As to “TTTGGGTGGTGGCAGTTGACAGAAGAGAGTGAGCACACAGCGGAGTCACCTAGTGCAG”, the binding signal is 8270 fluorescence intensity (a.u.).

Regarding “AGTTACTGAGTTAGACGTCTCAAGCTGTGTCGTGGAATAACGGAGTCACCTAGTGCAG”, the binding signal was 8700 fluorescence intensity (a.u.). Next, “ATCACACGCTGCACCTCTCCCGCGCCCACCAGTCCACTCACGGAGTCACCTAGTGCAG”: 18500 fluorescence intensity (a.u.).

In the case of “AAATTAACCACACTCGCGCCGCCATTCTCTTCTTCTTCTTCGGAGTCACCTAGTGCAG”, the binding signal is 20600 fluorescence intensity (a.u.). Next, “TTCGCCGTGTTACTGTAGCTCAAATCTCTAGCTTCCCCAACGGAGTCACCTAGTGCAG”: 9240 fluorescence intensity (a.u.). With “CTGGCGAGCAGAGCAGGGGAGGGGAGGGGAGGGGATCGGGCGGAGTCACCTAGTGCAG”, the binding signal is 14200 fluorescence intensity (a.u.). Take “GGGCGCCGGTATGCTTCTTCCATTCCACCTATGTGTTTCTCGGAGTCACCTAGTGCAG”: the binding signal was 9490 fluorescence intensity (a.u.).

On to “TAATTGTCTTCGTCAGGATCTTCTGCTAATTGTTTGATTTCGGAGTCACCTAGTGCAG”, for which the binding signal is 8680 fluorescence intensity (a.u.). In the case of “GTCCGCTGCTTTTCTCCCTTGTCGGTTATTTTACCTCTTCCGGAGTCACCTAGTGCAG”, the binding signal is 18900 fluorescence intensity (a.u.). “TATATATATATATATATATATATATATATATGGTGGTGTTCGGAGTCACCTAGTGCAG”: the binding signal is 20500 fluorescence intensity (a.u.). The figure for “CGCTTGATCTGGGGTGGGGTCGCGAGTGGTGGAGGAGGTGCGGAGTCACCTAGTGCAG” is 16600 fluorescence intensity (a.u.); for “GCCTGTTTCTCCTTCGGCTGATGATATCTGTGCTGTTTTTCGGAGTCACCTAGTGCAG” it is 8550 fluorescence intensity (a.u.).
